In PubChem BioAssay AID686978 (National Center for Advancing Translational Sciences (NCATS), 2013):
In all, about 420,000 compounds went through this assay and about 64,000 (15%) were called active. Inconclusive results (about 27%) are left out. Only a sample is shown. A number with no mark means an inactive call. Calls follow the shape of the dose curve; as a rule, active = well fitted inhibition curve with a large enough effect; inconclusive = small, poorly fitted or top-dose-only effect; inactive = flat fitted curve, though single readings scatter.

Experiment: qHTS for Inhibitors of human tyrosyl-DNA phosphodiesterase 1 (TDP1): qHTS in cells in absence of CPT; also: nearly all actives have a fitted effect of over 55% in size
Conditions: DT40 Tdp1-/- hTDP1 cells, no CPT, ATP luminescence, 48 h; activity change, negative = growth inhibition: at 46.2 µM (top of the series)
In short: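 Readout: luminescence from CellTiter-Glo after 30 min in the dark at RT. Cells: DT40 Tdp1-/- with stable hTDP1, 400/well. Exposure: compounds alone, ≥48 hr, 37 °C.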
% is scaled to controls: 0 for no effect and ±100 for the full control effect; potency is read from the fitted curve at half-maximal effect.

SMILES | activity change, negative = growth inhibition [%] | Potency
O=S(=O)(NCCc1ccccc1)c1ccccc1 | -22.6 | –
CC(=O)Nc1ccc(NC(=S)NC(=O)/C=C/c2ccccc2)cc1 | -20.6 | –
COc1cccc(NC(=O)N2CCCC2C(=O)NC2CCCCC2)c1 (configuration not stated) | -3.39 | –
CN(C(=O)CSc1nnc(N)s1)c1c(N)n(Cc2ccccc2)c(=O)[nH]c1=O | -3.27 | –
O=C(O)c1ccc2c(c1)C(=O)N(c1ccc(/C=C/C(=O)c3ccccc3)cc1)C2=O | 12.3 | –
O=C1Oc2ccccc2C(=O)/C1=C/c1ccccc1O | – | 8.2 µM (active)
CCc1cccc(NC(=O)COC(=O)C2CCN(c3ccc(C(F)(F)F)cn3)CC2)c1 | – | 8.2 µM (active)
Cc1ccc(OCCCC(=O)N2CCOCC2)c(C)c1 | -20 | –
O=C(Nc1ccc(Cl)cc1)c1csc([C@H]2C[C@H](O)[C@@H](CO)O2)n1 | -24.7 | –
NC(=O)C1(N2CCCC2)CCN(Cc2ccccc2)CC1 | – | inactive
COc1ccc(S(=O)(=O)N2CCN(c3cnccn3)CC2)cc1 | -19.6 | –
Cc1cc(C)nc(-n2nc(C)cc2NC(=O)c2ccc(F)cc2F)n1 | – | 6.51 µM (active)
Cc1ccc(NC(=O)Nc2cccc(C(F)(F)F)c2)nc1 | 3.8 | –
O=C(CN1C(=O)NC2(CCCCCC2)C1=O)NCc1cccs1 | 0.121 | –
O=C1NC(CC(=O)N2CCC(n3c(C4CCC4)nc4cccnc43)CC2)c2ccccc21 (configuration not stated) | -1.68 | –
C/C(=N\NC(=O)CC(C)C)c1c(C(F)(F)F)[nH]n(-c2nc3ccccc3s2)c1=O | -8.53 | –
COc1cccc(NC(=O)CN(C)C(=O)Cc2ccc(Cl)cc2Cl)c1 | -1.62 | –
O=C(NCc1cccnc1)c1cccnc1Sc1ccc(Cl)cc1 | -1.61 | –
CCC(=O)Nc1sc(C(=O)N2CCCCC2)c(C)c1C#N | 3.68 | –
COC(=O)c1cc(NC(=O)CCS(=O)(=O)c2cc(Br)cc3c2N(C(=O)C2CC2)CC3)cc(C(=O)OC)c1 | -14.6 | –
CC(NCc1nc2ccccc2n1C)C12CC3CC(CC(C3)C1)C2 (configuration not stated) | – | 23.1 µM (active)
CCCCCCCCn1c2c(c(=N)c3c1CCC3)CCCC2 | – | 1.03 µM (active)
CO[C@@H]1[C@@H](OC(N)=O)[C@@H](O)C(Oc2ccc3c(O)c(NC(=O)c4ccc(O)c(CC=C(C)C)c4)c(=O)oc3c2C)OC1(C)C (some centres not stated) | -4.77 | –
COC(=O)CSc1nnc(NC(=O)CCc2ccccc2)s1 | -27.7 | –
O=C(CSCc1cccs1)N1CCCC1 | -13.6 | –
O=C(O)C1=NN(c2c(F)c(F)cc(F)c2F)C(=O)CC1 | 13 | –

SMILES | activity change, negative = growth inhibition [%] | Potency
COC(=O)CC1C(C)(C)C(OC(C)=O)C2CC3=C4CC(=O)OC(c5ccoc5)[C@]4(C)CCC3[C@@]1(C)C2=O (some centres not stated) | -19.3 | –
Cc1cc(Cl)ccc1NC(=S)NCCCN1CCCC1=O | 3.78 | –
CCC1(CC)NC(=O)N(CC(=O)OCC(=O)Nc2ccc(C(F)(F)F)cc2)C1=O | -10.4 | –
COC(=O)c1cc(NC(=O)c2nn(C)c(=O)c3ccccc23)cc(C(=O)OC)c1 | – | 6.51 µM (active)
COc1ccccc1-c1nn(Cc2ccccc2)cc1C(=O)N1CCN(c2ncccn2)CC1 | – | 16.4 µM (active)
COC(=O)c1cccc(NC(=O)CN2CCC(NC(=O)c3cc(OC)c(OC)c(OC)c3)CC2)c1 | – | 16.4 µM (active)
O=C(OCc1cc2ccccc2[nH]c1=O)c1cccnc1 | -6.84 | –
CCOC(=O)n1c(SCC(=O)N(CC)CC)nc2ccccc21 | -16.7 | –
CCN(CC)CCCN1C(=O)C(=O)/C(=C(/O)c2c(C)nc3ccccn23)C1c1ccc(C)o1 (configuration not stated) | -16.8 | –
CC(C)CC(=O)N1CCC(O)(CS(=O)(=O)Cc2ccccc2)CC1 | 5.44 | –
CC(CN1CCCCC1)c1ccccc1 (configuration not stated) | -5.65 | –
CCNC(=S)Nc1ccc(OC(F)(F)F)cc1 | -24.4 | –
CCCCCc1c(-c2cccc(Br)c2)ncn1CCc1ccccc1OC | – | 18.4 µM (active)
O=C(CCNS(=O)(=O)c1ccccc1C(F)(F)F)Nc1ccncc1 | 4.83 | –
Cc1nc2ccccn2c(=O)c1NC(=O)c1ccc(Br)o1 | -7.88 | –
COc1ccccc1C(=O)Nn1cnnc1 | 3.96 | –
CCOC(=O)N1CCN(S(=O)(=O)c2cc3c(cc2C)NC(=O)CO3)CC1 | -22.2 | –
Cc1cccc(C(=O)OCC(=O)NC(C)C2CC3CCC2C3)c1O (configuration not stated) | – | 16.4 µM (active)
O=C(CCN1C(=O)[C@H]2CC=CC[C@H]2C1=O)NCc1nc(-c2ccccc2)no1 | -1.52 | –
O=C1CCc2cc(S(=O)(=O)Nc3ccc(C(F)(F)F)cc3)cc3c2N1CC3 | -17.8 | –
COc1cc(NS(=O)(=O)c2ccc(NC(=O)c3ccc(S(=O)(=O)N4CCCCC4)cc3)cc2)ncn1 | -8.32 | –
CC12CCC(C(=O)N(CCC#N)CCC#N)(CC1=O)C2(C)C (configuration not stated) | -4.04 | –
Cc1ccc(NC(=O)CSc2nc(=O)n(CCN(C)C)c3c2CCCC3)c(C)c1 | – | inactive
O=C(COc1ccc(Cl)cc1)Nc1ccc2oc(=O)ccc2c1 | -12.1 | –
O=C(COC(=O)c1ccc(N2CCCC2=O)cc1)c1ccc(OC(F)F)cc1 | -19.2 | –
CCCCNC(=O)C(C)N(CCN(C)C)C(=O)CCCN1C(=O)NC(c2ccc(Cl)cc2)C(C(=O)OCc2ccccc2)=C1C (configuration not stated) | – | 18.4 µM (active)
